The panel holds about 83,000 compounds, 20% with a hit somewhere; the sample as a whole holds those more often.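 Activity criterion: percent growth below 10, measured after cells in 96-well plates were exposed to a single compound concentration for 48 hours.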 Values without a mark were called inactive. Activity calls are given as the source filed them.

The results in this text go back to PubChem BioAssay (NCI).

Test in all cases: NCI-60 one-dose screen, 48 h (100 = growth as untreated, 0 = no growth, -100 = all killed)
One assay relates to DU-145 prostate. The following applies: 10 µM unless noted.
The subject of another assay is K-562 leukemia. The following applies: 10 µM unless noted.
The test system of the next assay is MALME-3M melanoma. The following applies: 10 µM unless noted.
The subject of a further assay is MDA-MB-231 breast. The following applies: 10 µM unless noted.
A further assay has as its system RXF 393 renal. The following applies: 10 µM unless noted.
The next assay deals with SF-268 CNS. The following applies: 10 µM unless noted.
Another assay relates to SF-295 CNS. The following applies: 10 µM unless noted.
A further assay deals with SF-539 CNS. The following applies: 10 µM unless noted.
A further assay has as its system UACC-257 melanoma. The following applies: 10 µM unless noted.
For another assay, the system named is HCT-15 colon. The following applies: 10 µM unless noted.
The test system of another assay is HT29 colon. The following applies: 10 µM unless noted.
In another assay the test system is SNB-75 CNS. The following applies: 10 µM unless noted.
The test system of a further assay is SNB-19 CNS. The following applies: 10 µM unless noted.
A further assay concerns U251 CNS. The following applies: 10 µM unless noted.
The subject of another assay is PC-3 prostate. The following applies: 10 µM unless noted.
The subject of the next assay is SK-MEL-5 melanoma. The following applies: 10 µM unless noted.
The next assay relates to UACC-62 melanoma. The following applies: 10 µM unless noted.
For the next assay, the system named is SK-MEL-28 melanoma. The following applies: 10 µM unless noted.
The next assay relates to M14 melanoma. The following applies: 10 µM unless noted.
The next assay deals with LOX IMVI melanoma. The following applies: 10 µM.

Take `CCOC(=O)C1=C(N)N(c2ccccc2)C2=C(C(=O)CC(C)(C)C2)C1c1ccc([N+](=O)[O-])cc1` (centres undefined): the growth is 106% with DU-145 prostate; 83.7% with K-562 leukemia; 120% with MALME-3M melanoma; 97.4% in the assay with MDA-MB-231 breast; 101% with RXF 393 renal; 106% in the assay on SF-268 CNS. Moreover, the growth with SF-295 CNS was 96.2%; in the assay on SF-539 CNS, 94.3%; in the assay on UACC-257 melanoma, 112%; with HCT-15 colon, 86.4%; in the assay on HT29 colon it was 99.4%; in the assay with SNB-75 CNS, 104%. In addition, the growth in the assay with SNB-19 CNS was 94%; with U251 CNS, 101%; in the assay on PC-3 prostate, 68%; with SK-MEL-5 melanoma, 96.5%; in the assay on UACC-62 melanoma it was 66.6%; with SK-MEL-28 melanoma it was 105%.

Take `S=C(Nc1ccc(OCc2nc3ccccc3[nH]2)cc1)NC1CCCCC1`: the growth was 98.4% in the assay on DU-145 prostate; 108% in the assay on K-562 leukemia; 67.6% in the assay with MALME-3M melanoma; 100% in the assay with MDA-MB-231 breast; 147% in the assay on RXF 393 renal; 106% in the assay with SF-268 CNS. Also, the growth was 74.4% in the assay on SF-295 CNS; 79.5% in the assay with SF-539 CNS; 95.5% with UACC-257 melanoma; 105% in the assay with M14 melanoma; 106% in the assay with HCT-15 colon; 99.1% in the assay on SNB-75 CNS. Also, the growth in the assay with SNB-19 CNS was 94%; with U251 CNS it was 97%; in the assay with PC-3 prostate, 95.8%; with SK-MEL-5 melanoma it was 92.3%; with UACC-62 melanoma it was 77.6%; in the assay with SK-MEL-28 melanoma it was 85.2%.

As for `Cc1ccc(C(=O)CSc2nc3ccc(C)cc3c(=O)n2-c2ccc(F)cc2)cc1`, the growth was 80.9% in the assay on DU-145 prostate; 92.7% with K-562 leukemia; 79.6% in the assay with MALME-3M melanoma; 21.3% with MDA-MB-231 breast; 30.5% in the assay with RXF 393 renal; 45.5% with SF-268 CNS. The growth in the assay with SF-295 CNS was 28%; in the assay with SF-539 CNS, 40.2%; in the assay with UACC-257 melanoma, 85.9%; in the assay on M14 melanoma, 79.7%; with HCT-15 colon it was 84.6%; in the assay on SNB-75 CNS it was 7.91% (active). Also, the growth in the assay on U251 CNS is 28.7%; in the assay with PC-3 prostate it was 74%; with SK-MEL-5 melanoma it was 72%; in the assay on UACC-62 melanoma, 86.1%; in the assay with LOX IMVI melanoma, 72.9%; in the assay on SK-MEL-28 melanoma, 88.1%.

For `CC(=O)Oc1ccc(/C=C/C(=O)N[C@@H](Cc2ccccc2)C(O)C(=O)NCc2ccccc2)cc1OC(C)=O` (some centres undefined), the growth is 90.5% in the assay with DU-145 prostate; 77.1% in the assay with K-562 leukemia; 87.4% in the assay on MALME-3M melanoma; 72.7% in the assay with MDA-MB-231 breast; 104% with RXF 393 renal; 68% in the assay on SF-268 CNS. Besides, the growth in the assay with SF-295 CNS was 100%; in the assay on SF-539 CNS it was 71.2%; in the assay on UACC-257 melanoma, 90.8%; with M14 melanoma, 85.3%; in the assay on HCT-15 colon, 78.1%; in the assay on SNB-75 CNS, 61.3%. Besides, the growth with SNB-19 CNS is 83.5%; in the assay with U251 CNS it was 73.8%; in the assay with PC-3 prostate, 76.9%; in the assay with SK-MEL-5 melanoma, 81.8%; with UACC-62 melanoma, 96.1%; in the assay on SK-MEL-28 melanoma it was 88.4%.

With `COc1cc2oc(-c3cccc(C(=O)Nc4ccc(Cl)cc4)c3)cc(=O)c2c(OCCNC(=O)[C@H](CO)NC(=O)OC(C)(C)C)c1OC`, the growth with DU-145 prostate is 32.2%; with K-562 leukemia it was 11.3%; in the assay with MALME-3M melanoma it was 20%; in the assay with MDA-MB-231 breast, 2.74% (active); in the assay with RXF 393 renal it was -25.7% (active); in the assay on SF-268 CNS it was 41.4%. For the same compound, the growth in the assay with SF-295 CNS is -16.4% (active); in the assay with SF-539 CNS, -54.2% (active); in the assay with UACC-257 melanoma it was -41.7% (active); with HCT-15 colon it was 16.5%; in the assay on HT29 colon it was -26.9% (active); in the assay on SNB-75 CNS, 74.5%. Also, the growth in the assay on SNB-19 CNS was 29.7%; with U251 CNS, 24%; with PC-3 prostate, 12.9%; with SK-MEL-5 melanoma, -75.2% (active); in the assay with UACC-62 melanoma it was 7.14% (active); in the assay on LOX IMVI melanoma, -67.5% (active). Moreover, the growth in the assay on SK-MEL-28 melanoma was -23.8% (active).

Consider `CC(C)Sc1nc(NCCc2c[nH]c3ccccc23)c(C#N)c(-c2ccc(F)cc2)n1`, for which the growth in the assay with DU-145 prostate is 40.6%; in the assay on K-562 leukemia, 9.31% (active); in the assay with MALME-3M melanoma, 80.6%; in the assay on MDA-MB-231 breast, 11.2%; in the assay with RXF 393 renal, -3.65% (active); in the assay with SF-268 CNS, 45.1%. Moreover, the growth with SF-295 CNS is 49.4%; in the assay with SF-539 CNS, 40.1%; in the assay on UACC-257 melanoma, 90.2%; with HCT-15 colon, 5.84% (active); in the assay with HT29 colon, -6.22% (active); with SNB-75 CNS, 73%. Besides, the growth in the assay with U251 CNS was 20.7%; in the assay on PC-3 prostate it was 15%; in the assay on SK-MEL-5 melanoma, 24.1%; with UACC-62 melanoma it was 58.8%; with SK-MEL-28 melanoma it was 71.1%.

On to `CCOC(=O)/C=C/c1cccc2c1C(=O)NC(C)(c1cc3cc(Br)ccc3oc1=O)N2` (centres undefined), for which the growth is 49.6% in the assay on DU-145 prostate; 24.1% with K-562 leukemia; 71% in the assay on MALME-3M melanoma; 56% in the assay on MDA-MB-231 breast; 35.6% in the assay on RXF 393 renal; 49.8% with SF-268 CNS. Moreover, the growth in the assay with SF-295 CNS is 36.7%; with SF-539 CNS it was 73.9%; with UACC-257 melanoma, 64.6%; in the assay with HCT-15 colon it was 26.4%; with HT29 colon, 43.5%; in the assay on SNB-75 CNS, 38.3%. Further, the growth with SNB-19 CNS was 48.7%; in the assay with U251 CNS, 47.1%; with PC-3 prostate, 25.4%; with SK-MEL-5 melanoma, 48.2%; in the assay with UACC-62 melanoma, 31.4%; with SK-MEL-28 melanoma it was 58.1%.

For the compound `COc1cccc(/C=C/c2nc3ccccc3c(=O)n2CC(=O)Nc2ccc(Cl)cc2)c1`, the growth was 68.9% with DU-145 prostate; 84.6% in the assay with K-562 leukemia; 67.3% in the assay with MALME-3M melanoma; 27.9% in the assay on MDA-MB-231 breast; 83.5% in the assay with RXF 393 renal; 82.3% with SF-268 CNS. Further, the growth in the assay with SF-295 CNS was 61.2%; with SF-539 CNS, 52.7%; in the assay on UACC-257 melanoma, 92.3%; with M14 melanoma it was 76.3%; in the assay with HCT-15 colon, 88.3%; with SNB-19 CNS, 76.3%. Besides, the growth with U251 CNS is 27.8%; in the assay with PC-3 prostate, 76.3%; with SK-MEL-5 melanoma, 101%; in the assay on UACC-62 melanoma, 95.1%; in the assay with LOX IMVI melanoma it was 39.8%; in the assay with SK-MEL-28 melanoma, 99.2%.
